Screening data deposited in PubChem BioAssay by several laboratories.
A selection: hits, their analogues and other compounds. The true share with any hit is near 1.8%.
INS-1E GSIS act: primary screen for activators of insulin secretion dependent on glucose, INS-1E cells, GLuc reporter luminescence. activation, % at 16.6 µM. hit rate 0.61% among 370,000. INS-1E GLuc reporter insulin secretion, 2-3 h;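 active = lowest replicate activation of at least 40%, so every replicate reaches that level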
NRP1-CendR mod: modulators of CendR peptide binding to human neuropilin-1. O14786. hit rate 0.85% among 360,000. AID 602438. inhibition, % at 25 µM. FAM-RPARPAR peptide binding to NRP-1, fluorescence polarization;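 active = inhibition or corrected inhibition above about 18%, plus a signal ratio from 0.5 to 1.5, limit read from the data, passing the limit was not always enough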
ABCB6 inh 2: human ABCB6 transporter inhibition. K562-ABCB6 porphyrin accumulation, flow cytometry, 1 h; hits give low values. fluorescence ratio to DMSO, % at 10 µM. hit rate 0.19% among 360,000. AID 602162;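 active = fluorescence ratio to DMSO below 75%, the collection mean minus 3 SD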;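 also: signal is porphyrin accumulated inside mitochondria; lower ratio means ABCB6 inhibition with less porphyrin fluorescence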
hiPSC survival: hiPSC single-cell survival enhancement | ATPlite luminescence; 100% = ROCK inhibitor wells, 0% = DMSO | survival enhancement, % at 20 µM | hit rate 0.044% among 360,000 | AID 602274; in the data active = survival enhancement above about 18%;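 also: cells exposed to compounds for 16 hours before the ATP read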
ARNT TACC3 PPI: ARNT/TACC3 interaction disruption; AlphaScreen His-ARNT PAS-B/GST-TACC3 binding, luminescence; TACC3 fragment carries E629A point mutation; Q9Y6A5; hit rate 0.66% among 390,000; inhibition, % at 9.99 µM;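 active = mean inhibition of replicates at least 50% and at least half of replicates each reaching 50%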
ARNT Alpha ctr-1: AlphaScreen artifact in ARNT/TACC3 counter-screen. shares compounds with ARNT TACC3 PPI. His-ARNT PASB-GST AlphaScreen artifact counter-screen, luminescence. AC50, µM (titrated, usually from 68 µM). hit rate 50% among 1,200. AID 651705;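 active = every separate test run was called active for a drop in luminescence, with AC50 within twice the top valid dose, actives reach about 71 µM in these data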
ARNT Alpha ctr-2: counter-screen for ARNT-TACC3 inhibitors: AlphaScreen artifacts; AC50, µM; Dual-tagged His-ARNT PASB-GST AlphaScreen artifact counter-screen; hit rate 70% among 45; shares compounds with ARNT TACC3 PPI;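 active = luminescence drop, with half-maximal potency fitted within twice the sample's top valid dose, cut at about 70 µM in these data; inactive = the rest, including signal moving the wrong way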
Each line names hits and unclear results; the compound was inactive in the other large screens (follow-up assays come after a bar, where shown).

CCc1c(C)nc(Nc2nc(C)c3ccc(OC)cc3n2)[nH]c1=O	ARNT TACC3 PPI 51 | ARNT Alpha ctr-1 inactive
COc1ccc(-c2oc3cc(O)c(OC)c(O)c3c(=O)c2OC)cc1O	ARNT TACC3 PPI 56 | ARNT Alpha ctr-1 inactive
Oc1ccc(CN2CCN(Cc3ccccc3)CC2)c2cccnc12	ARNT TACC3 PPI 65 (no result: INS-1E GSIS act) | ARNT Alpha ctr-1 6µM
O=C(CN1C(=O)/C(=C\c2cccs2)SC1=S)Nc1cccc(C(=O)O)c1	ARNT TACC3 PPI 57 | ARNT Alpha ctr-1 inactive
O=C(CSc1nc(-c2ccccc2)c(-c2ccccc2)o1)N1CCCCC1	none (no result: ARNT TACC3 PPI)
Cc1c(C(=O)N(C)C)sc2nc(-c3ccccn3)[nH]c(=O)c12	ARNT TACC3 PPI 72 (no result: INS-1E GSIS act) | ARNT Alpha ctr-1 23µM | ARNT Alpha ctr-2 15
COc1ccc(-c2cnnn2-c2ccc(NC(=O)c3ccc(S(=O)(=O)N4CCCCC4)cc3)cc2)cc1OC	none
Oc1ccc(CNC2CCc3ccccc32)c2cccnc12 (stereo not given)	none (no result: INS-1E GSIS act, NRP1-CendR mod, ABCB6 inh 2, hiPSC survival, ARNT TACC3 PPI) | ARNT Alpha ctr-1 3.2µM
O=C(NCCN1CCOCC1)c1cc(-c2ccccc2)on1	none | ARNT Alpha ctr-1 inactive
C[C@@H]1CN([C@H](C)CO)S(=O)(=O)c2ccc(C#CC3CC3)cc2O[C@H]1CN(C)Cc1ccncc1	none (no result: NRP1-CendR mod, ABCB6 inh 2, hiPSC survival)
C[C@H](Nc1nc(-c2ccccn2)nnc1-c1ccccc1)C1CCCCC1	none (no result: INS-1E GSIS act, NRP1-CendR mod, ABCB6 inh 2, hiPSC survival, ARNT TACC3 PPI) | ARNT Alpha ctr-1 2.6µM
Cn1ccnc1-c1nc2ccccc2[nH]c1=O	ARNT TACC3 PPI 71 | ARNT Alpha ctr-1 inactive
CC1=NN(c2ccccc2C)C(=O)C1	ARNT TACC3 PPI active (no result: INS-1E GSIS act) | ARNT Alpha ctr-1 inactive
CO[C@@H]1CN(C)C(=O)c2cc(NC(=O)C3CC3)ccc2OC[C@H](C)N(Cc2nccs2)C[C@@H]1C	none (no result: NRP1-CendR mod, ABCB6 inh 2, hiPSC survival)
CC(=O)Oc1ccc(C2OC(=O)c3ccccc3N2C(C)=O)cc1 (stereo not given)	none (no result: INS-1E GSIS act)
O=C(COC(=O)c1ccc([N+](=O)[O-])s1)NCCc1ccccc1	ARNT TACC3 PPI 50 | ARNT Alpha ctr-1 inactive
Cc1ccc(CCNC(=O)CCS(=O)(=O)c2ccc(Br)cc2)cc1	none (no result: ARNT TACC3 PPI)
O=C(NCCCN1CCOCC1)c1cc(-c2ccccc2)on1	none | ARNT Alpha ctr-1 inactive
OCC1CCN(Cc2ccc(O)c3ncccc23)CC1	none (no result: INS-1E GSIS act, NRP1-CendR mod, ABCB6 inh 2, hiPSC survival, ARNT TACC3 PPI) | ARNT Alpha ctr-1 0.41µM
COc1ccc(NC(=O)O[C@H](c2ccc(OC)c(O)c2)[C@@H](CCO)OC)cc1	none (no result: INS-1E GSIS act, NRP1-CendR mod, ABCB6 inh 2, hiPSC survival)
C[C@@H](Nc1nc(-c2ccccn2)nnc1-c1ccccc1)C1CCCCC1	none (no result: INS-1E GSIS act, NRP1-CendR mod, ABCB6 inh 2, hiPSC survival, ARNT TACC3 PPI) | ARNT Alpha ctr-1 4.3µM
C[C@@H]1CN([C@@H](C)CO)C(=O)c2ccccc2-c2ccccc2CO[C@@H]1CN(C)S(=O)(=O)c1cn(C)cn1	none (no result: NRP1-CendR mod, ABCB6 inh 2, hiPSC survival, ARNT TACC3 PPI)
CC=Cc1ccc2n(c1=O)C[C@H]1[C@H](CO)[C@@H](C(=O)NCCc3ccncc3)[C@@H]2N1CCc1ccccc1 (mixture of isomers)	none (no result: NRP1-CendR mod, ABCB6 inh 2, hiPSC survival, ARNT TACC3 PPI)
COc1cc(/C=N/NC(=O)c2cncc(Br)c2)cc([N+](=O)[O-])c1O	ARNT TACC3 PPI 58 | ARNT Alpha ctr-1 36µM
O=S1(=O)N=C(N/N=C/c2ccccn2)c2ccccc21	ARNT TACC3 PPI 59 | ARNT Alpha ctr-1 24µM
O=C(NCc1ccncn1)[C@@H]1[C@@H](CO)[C@@H]2Cn3c(cccc3=O)[C@H]1N2CC1CC1	none (no result: NRP1-CendR mod, ABCB6 inh 2, hiPSC survival)
Cc1ccc(S(=O)(=O)N(C)C[C@@H]2Oc3ccc(NC(=O)NC4CCCCC4)cc3C(=O)N([C@H](C)CO)C[C@@H]2C)cc1	none (no result: NRP1-CendR mod, ABCB6 inh 2, hiPSC survival)
N#Cc1ccc(-c2ccc3c(c2)[C@@H]2[C@@H](CCN2C(=O)c2ccc4c(c2)OCO4)[C@@H](CO)N3)cc1	none (no result: NRP1-CendR mod, ABCB6 inh 2, hiPSC survival)
CC(C)Nc1nc(NC(C)C)nc(N(C)C(N)=O)n1	none (no result: INS-1E GSIS act)
CN1CCN(C2CCN(Cc3ccc(O)c4ncccc34)CC2)CC1	ARNT TACC3 PPI 65 (no result: INS-1E GSIS act) | ARNT Alpha ctr-1 14µM
COCC#Cc1cnc2c(c1)C(=O)N([C@H](C)CO)C[C@@H](C)[C@@H](CN(C)C(=O)C1CCCCC1)O2	none (no result: NRP1-CendR mod, ABCB6 inh 2, hiPSC survival)
O=C(CN1CC(=O)Oc2ccccc21)OCC(=O)c1ccccc1	ARNT TACC3 PPI 54 | ARNT Alpha ctr-1 8.3µM
O=C(C[C@@H]1C=C[C@H](NC(=O)Nc2cc(F)ccc2F)[C@H](CO)O1)Nc1ccccc1	none (no result: NRP1-CendR mod, ABCB6 inh 2, hiPSC survival)
CC1CCCN(S(=O)(=O)c2cc3c4c(c2)CCN4C(=O)CC3)C1 (stereo not given)	none
